Several values for one entry are separate records, joined by “and”; a condition that tells them apart may be missing. Equal values may be shown once. Results filed as inconclusive are left out. Entries that show only a call come without a potency. Activity calls are given as the source filed them. Unless noted, calls come from the whole dose curve; as a rule, active = well fitted curve in the direction sought with a large enough effect in the repeat runs; inconclusive = weak or mixed curves; inactive = flat fitted curve, though single readings scatter.
Key:
[1] = qHTS assay to test for compound auto fluorescence at 535 nm (green) in HEK293 cell free culture (AID 720682); details: cell-free medium, green autofluorescence 485/535 nm; series mostly up to 91.3 µM
How it was run: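 Cell-free medium (DMEM, 10% FBS) receives compound or DMSO by pintool. Plate read directly at Ex 485/Em 535 nm. Signal converted to fluorescein equivalency.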

[2] = qHTS assay to test for compound auto fluorescence at 590 nm (red) in HEK293 cell free culture (AID 720683); details: cell-free medium autofluorescence, Ex540/Em590 red; series mostly up to 91.3 µM
How it was run: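 Cell-free wells of DMEM with 10% FBS received compound, and intrinsic fluorescence was read at excitation/emission 540/590 nm. Values expressed as equivalence to Rose Bengal sodium.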

[3] = qHTS assay to test for compound auto fluorescence at 590 nm (red) in HepG2 cell free culture (AID 720684); details: cell-free medium autofluorescence, red 540/590 nm; series mostly up to 91.3 µM
How it was run: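 Compound was pinned into wells holding MEM with 10% FBS and no cells, and red fluorescence was read at Ex/Em 540/590 nm. Signal is expressed as auto fluorescence equivalency relative to Rose Bengal sodium.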

[4] = qHTS assay to test for compound auto fluorescence at 460 nm (blue) in HepG2 cell free culture (AID 720685); details: Cell-free culture medium, blue autofluorescence 405/460 nm; series mostly up to 91.3 µM; note: potency is the fitted concentration of half-maximal effect
How it was run: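 Compound (23 nL) or DMSO pinned into cell-free MEM with 10% FBS; blue fluorescence read at 405/460 nm excitation/emission, expressed as auto-fluorescence equivalency to triamterene.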

[5] = qHTS assay to test for compound auto fluorescence at 535 nm (green) in HepG2 cell free culture (AID 720686); details: Cell-free medium, green autofluorescence 485/535 nm; series mostly up to 91.3 µM
[6] = qHTS assay to test for compound auto fluorescence at 460 nm (blue) in HepG2 cells (AID 720687); details: autofluorescence 405/460 nm, 1 h; series mostly up to 91.3 µM; note: potency is the fitted concentration of half-maximal effect
How it was run: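 HepG2 cells in MEM with 10% FBS, attached overnight at 37 C, were exposed to compound or DMSO for 1 hr at 37 C, 5% CO2. Blue fluorescence was read at 405/460 nm, with triamterene as reference fluorophore.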

[7] = target: Glucocorticoid receptor (Homo sapiens) (UniProt P04150); assay: qHTS assay to identify small molecule agonists of the glucocorticoid receptor (GR) signaling pathway (AID 720691; active = well fitted activation curve with a large enough effect in the signal ratio in the repeat runs, not every such curve was filed as active; the % refers to the signal ratio; note: potency is the fitted concentration of half-maximal effect); details: GR-bla HeLa, beta-lactamase reporter ratio, 18 h; series mostly up to 62.4 µM
How it was run: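 Beta-lactamase reporter activity, read as fluorescence intensity, was measured in GR-bla HeLa cells exposed to compounds for 18 h at 37 C and then loaded with LiveBLAzer B/G FRET substrate for 2 h at room temperature.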

[8] = target: Glucocorticoid receptor (Homo sapiens) (UniProt P04150); assay: qHTS assay to identify small molecule antagonists of the glucocorticoid receptor (GR) signaling pathway (AID 720692; active = well fitted inhibition curve with a large enough effect in the signal ratio in the repeat runs, not every such curve was filed as active; the % refers to the signal ratio; note: potency is the fitted concentration of half-maximal effect); details: GR-bla HeLa, beta-lactamase FRET ratio, dexamethasone-stimulated, 18 h; series mostly up to 58.5 µM
How it was run: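 Fluorescence from cleaved LiveBLAzer B/G FRET substrate reports GRE-driven beta-lactamase in HeLa cells; compounds are tested against 5 nM dexamethasone (final) over 18 h at 37 C, substrate incubation 2 h at room temperature.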

[9] = qHTS assay to test for compound auto fluorescence at 460 nm (blue) in HEK293 cell free culture (AID 720681); details: cell-free medium, autofluorescence 405/460 nm (blue); series mostly up to 91.3 µM; note: potency is the fitted concentration of half-maximal effect
How it was run: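 Compounds were added to cell-free DMEM with 10% FBS and fluorescence read directly. The blue channel used 405 nm excitation and 460 nm emission, with triamterene as the reference fluorophore.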
Tags give direction and shape of the fitted curve or compound fluorescence and quenching.

Sequence of Glucocorticoid receptor (Homo sapiens) (P04150 whole entry, looked up): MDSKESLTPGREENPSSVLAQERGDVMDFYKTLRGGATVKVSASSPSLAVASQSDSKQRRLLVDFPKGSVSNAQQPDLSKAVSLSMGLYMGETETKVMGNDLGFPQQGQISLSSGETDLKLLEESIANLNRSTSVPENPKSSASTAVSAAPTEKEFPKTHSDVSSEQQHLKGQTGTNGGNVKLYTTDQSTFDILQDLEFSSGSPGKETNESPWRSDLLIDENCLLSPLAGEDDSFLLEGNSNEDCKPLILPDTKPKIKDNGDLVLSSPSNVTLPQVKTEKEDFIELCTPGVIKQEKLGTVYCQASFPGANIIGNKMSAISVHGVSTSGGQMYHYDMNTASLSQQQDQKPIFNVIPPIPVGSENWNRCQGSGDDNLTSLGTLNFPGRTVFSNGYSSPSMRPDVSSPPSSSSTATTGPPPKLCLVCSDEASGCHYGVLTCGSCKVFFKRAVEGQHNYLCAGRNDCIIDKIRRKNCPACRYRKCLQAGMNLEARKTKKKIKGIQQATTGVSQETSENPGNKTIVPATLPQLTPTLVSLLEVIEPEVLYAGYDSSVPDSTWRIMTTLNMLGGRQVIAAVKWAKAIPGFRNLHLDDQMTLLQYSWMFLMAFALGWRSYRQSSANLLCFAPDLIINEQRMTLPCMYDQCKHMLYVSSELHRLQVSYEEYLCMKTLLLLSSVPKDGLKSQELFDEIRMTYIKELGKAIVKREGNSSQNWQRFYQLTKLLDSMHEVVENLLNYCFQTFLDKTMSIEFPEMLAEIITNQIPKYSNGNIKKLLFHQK

| Structure (SMILES) | Potency [1] | outcome [2] | outcome [3] | Potency [4] | Potency [5] | Potency [6] | Potency [7] | Potency [8] | Potency [9] |
| --- | --- | --- | --- | --- | --- | --- | --- | --- | --- |
| C=C(C)C1CC=C(C)C(OC(C)=O)C1 (stereo not drawn) | inactive | inactive | inactive | inactive | inactive | inactive | inactive | inactive | – |
| Nc1ccc2cc3ccccc3cc2c1 | inactive | inactive | inactive | 39.8 µM [fluorescent] (active) | inactive | 39.8 µM [fluorescent] (active) | – | – | 39.8 µM (active) |
| Cc1cc(Cc2cc(C)cc(C(C)(C)C)c2O)c(O)c(C(C)(C)C)c1 | inactive | inactive | inactive | inactive | inactive | inactive | – | – | – |
| c1ccc2cc3c(ccc4ccccc43)cc2c1 | inactive | inactive | inactive | inactive | inactive | inactive | – | – | inactive |
| Nc1cc(Cl)c(-c2cc(Cl)c(N)cc2Cl)cc1Cl | inactive | inactive | inactive | inactive | inactive | inactive | – | – | inactive |
| NC(Cc1ccc(Cl)cc1)C(=O)O (stereo not drawn) | inactive | inactive | inactive | inactive | inactive | inactive | inactive | inactive | inactive |
| CCN(CC)c1ccc2c(C)cc(=O)oc2c1 | inactive | inactive | inactive | 35.5 µM [fluorescent] (active) and 39.8 µM [fluorescent] (active) | inactive | 39.8 µM [fluorescent] (active) | – | – | 39.8 µM (active) |
| CC(C)(c1ccccc1)c1ccc(Nc2ccc(C(C)(C)c3ccccc3)cc2)cc1 | inactive | inactive | inactive | inactive | inactive | inactive | – | – | – |
| CC(=O)CC(=O)Nc1ccc2[nH]c(=O)[nH]c2c1 | inactive | inactive | inactive | inactive | inactive | inactive | – | – | inactive |
| CC(=O)Nc1ccc(C(=O)CCl)cc1 | inactive | inactive | inactive | inactive | inactive | inactive | inactive | – | inactive |
| Cc1cccc([N+](=O)[O-])c1C(=O)O | inactive | inactive | inactive | inactive | inactive | inactive | inactive | inactive | inactive |
| CC(C)(C)NC(=O)[C@@H]1CN(Cc2cccnc2)CCN1C[C@@H](O)C[C@@H](Cc1ccccc1)C(=O)N[C@H]1c2ccccc2C[C@H]1O | inactive | inactive | inactive | inactive | inactive | inactive | inactive | inactive | inactive |
| CCOc1ccccc1C(N)=O | inactive | inactive | inactive | inactive | inactive | inactive | inactive | – | inactive |
| C=C(C)C(=O)O | inactive | inactive | inactive | inactive | inactive | inactive | inactive | – | inactive |
| CCCCCC(=O)O[C@]1(C(C)=O)CC[C@H]2[C@@H]3CCC4=CC(=O)CC[C@]4(C)[C@H]3CC[C@@]21C | inactive | inactive | inactive | inactive | inactive | inactive | inactive | 268 nM (active) and 194 nM (active) | – |
| Oc1ccc(Cl)cc1Cc1cc(Cl)ccc1O | inactive | inactive | inactive | inactive | inactive | inactive | – | – | inactive |
| Cc1cccc(O)c1C | inactive | inactive | inactive | inactive | inactive | inactive | inactive | inactive | inactive |
| BrC1CCC(Br)C(Br)CCC(Br)C(Br)CCC1Br (stereo not drawn) | inactive | inactive | inactive | inactive | inactive | inactive | – | – | inactive |
| c1ccc2c(c1)-c1cccc3c1c-2cc1ccccc13 | inactive | inactive | inactive | inactive | inactive | inactive | 21.4 µM [fluorescent] (active) and 49 µM [fluorescent] (active) | – | inactive |
| CC(C)CCOCc1ccccc1 | inactive | inactive | inactive | inactive | inactive | inactive | inactive | inactive | inactive |
| O | inactive | inactive | inactive | inactive | inactive | inactive | – | – | – |
| COc1cc(C(=S)N2CCOCC2)ccc1O | inactive | inactive | inactive | inactive | inactive | inactive | inactive | – | – |
| CCn1cc(C(=O)O)c(=O)c2cc(F)c(N3CCNC(C)C3)c(F)c21 (stereo not drawn) | inactive | inactive | inactive | inactive | inactive | inactive | inactive | – | inactive |
| CN(C)c1ccc2nc3ccc(=[N+](C)C)cc-3sc2c1 | inactive | inactive | inactive | inactive | inactive | inactive | – | – | inactive |
| O=C1Nc2ccccc2C1(c1ccc(O)cc1)c1ccc(O)cc1 | inactive | inactive | inactive | inactive | inactive | inactive | – | – | inactive |
| CCN(CC)CCOc1ccc(/C(=C(\Cl)c2ccccc2)c2ccccc2)cc1 | inactive | inactive | inactive | inactive | inactive | inactive | – | – | inactive |
| CC(C)CCCCCCc1ccc(O)cc1 | inactive | inactive | inactive | inactive | inactive | inactive | inactive | – | – |
